According to PubChem BioAssay (Tox21):
“And” between values parts separate entries of the source, which are not always exact repeats. Equal entries are not always repeated. Results filed as inconclusive are left out. Where a structure was tested more than once in an assay, its records may differ in their call. The source made the active and inactive calls. Unless noted, calls follow the shape of the dose curve; as a rule, active = well fitted curve in the direction sought with a large enough effect in the repeat runs; inconclusive = weak or mixed curves; inactive = no such curve, though single readings can be large; an effect the other way counts as inactive or inconclusive.

How the values were obtained:
[1] = target: Progesterone receptor (Homo sapiens) (UniProt P06401); test: qHTS assay to identify small molecule agonists of the progesterone receptor (PR) signaling pathway (AID 1346784; calls by dose curve; also: nearly all actives have a fitted effect of over 30% in size)
Outline: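 PR-UAS-bla HEK 293T cells carrying a UAS-driven beta-lactamase reporter were seeded in medium with 2% charcoal-stripped FBS, preincubated 6 hr at 37C, then exposed to compounds in DMSO for 16 hr; agonism was read by LiveBLAzer B/G FRET fluorescence.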

[2] = target: Progesterone receptor (Homo sapiens) (UniProt P06401); test: qHTS assay to identify small molecule antagonists of the progesterone receptor (PR) signaling pathway (AID 1346795; active = well fitted inhibition curve with a large enough effect in the signal ratio in the repeat runs, not every such curve was filed as active; the % refers to the signal ratio; also: potency is read from the fitted curve at half-maximal effect)
Outline: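 PR-UAS-bla HEK293T cells carrying a UAS-driven beta-lactamase reporter were plated in medium with 2% charcoal-stripped FBS and rested 6 hr at 37C. Compounds were added with 1 nM R5020 (final) for 16 hr, then FRET substrate loaded 2 hr at room temperature.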

[3] = qHTS assay to identify small molecule antagonists of the progesterone receptor (PR) signaling pathway - cell viability counter screen (AID 1346798); also: nearly all actives have a fitted effect of over 50% in size; also: potency is read from the fitted curve at half-maximal effect
Outline: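 PR-UAS-bla HEK293T cells in medium with 2% charcoal-stripped FBS were treated with compounds plus R5020 for 16 hr at 37C. Cell viability was then read by CellTiter-Glo luminescence after 30 min at room temperature in the same wells.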

[4] = qHTS assay to identify small molecule agonists of the progesterone receptor (PR) signaling pathway - cell viability counter screen (AID 1346799; calls by dose curve; also: nearly all actives have a fitted effect of over 45% in size)
Outline: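 PR-UAS-bla HEK293T cells, 3,000 per well in medium with 2% charcoal-stripped FBS, were preincubated 6 hr at 37C, then exposed to compounds for 16 hr; viability was read as CellTiter-Glo luminescence after 30 min at room temperature.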

[5] = qHTS assay to identify small molecule antagonists of the TGF-beta/Smad signaling pathway - cell viability counter screen (AID 1346824); also: nearly all actives have a fitted effect of over 50% in size
Outline: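 Cytotoxicity counter-screen run in the same wells as the beta-lactamase Smad reporter read: CellTiter-Glo luminescence after 30 min at room temperature. HEK 293T SBE-bla cells had 5 hr compound exposure at 37 C with TGF-beta1 (0.25 ng/mL stock).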

[6] = qHTS assay to identify small molecule agonists of the TGF-beta/Smad signaling pathway - cell viability counter screen (AID 1346829); also: top concentration of the series differs between compounds; nearly all actives have a fitted effect of over 45% in size
Outline: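 HEK 293T SBE-bla line, 5 hr compound exposure at 37 C, multiplexed CellTiter-Glo viability read by luminescence.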

[7] = qHTS assay to identify small molecule agonists of the TGF-beta/Smad signaling pathway (AID 1346859; active = well fitted activation curve with a large enough effect in the signal ratio in the repeat runs, not every such curve was filed as active; the % refers to the signal ratio; also: series mostly up to about 77 µM)
Outline: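 HEK 293T cells stably carrying a beta-lactamase reporter driven by the Smad binding element were seeded overnight, exposed to DMSO-dissolved compounds for 5 hr at 37 C, 5% CO2, then loaded with FRET substrate for 2 hr at room temperature.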

[8] = Human pregnane X receptor (PXR) small molecule agonists, qHTS cell viability counter screen (AID 1346977); also: nearly all actives have a fitted effect of over 50% in size; also: potency is read from the fitted curve at half-maximal effect
Outline: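 PXR-Luc HepG2 cells in medium with 5% charcoal-stripped FBS were pre-incubated 5hr, then exposed to compounds for 24hr at 37C. Viability was read in the same wells by CellTiter-Fluor fluorescence, reagent added after 23hr with a 1hr incubation.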

[9] = Caspase-3/7 induction in HepG2 cells by small molecules, qHTS assay (AID 1346978); also: nearly all actives have a fitted effect of over 15% in size
Outline: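 Caspase-3/7 induction was measured by Caspase-Glo 3/7 luminescence (30 min, room temperature) after a 17 hr compound exposure of wild-type HepG2 cells seeded at 2,000 per well and pre-incubated 5 hr.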

[10] = Caspase-3/7 induction in CHO-K1 cells by small molecules, qHTS cell viability counter screen (AID 1346979); also: nearly all actives have a fitted effect of over 35% in size; also: potency is read from the fitted curve at half-maximal effect
Outline: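 Wild-type CHO-K1 cells were seeded at 1,500 per well, rested 5hr at 37 C, then exposed to compounds in DMSO. After 16hr, CellTiter-Fluor reagent was added and fluorescence read 1hr later as the viability measure.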

[11] = Caspase-3/7 induction in CHO-K1 cells by small molecules, qHTS assay (AID 1346980); also: nearly all actives have a fitted effect of over 15% in size
Outline: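 Luminescent Caspase-Glo 3/7 read (30min, room temperature) quantified apoptosis induction. Cells were wild-type CHO-K1, treated with compound for 17hr at 37 C and 5% CO2.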

[12] = Caspase-3/7 induction in HepG2 cells by small molecules, qHTS cell viability counter screen (AID 1346981); also: series mostly up to about 92 µM; nearly all actives have a fitted effect of over 30% in size
Outline: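 After a 5-hr attachment period at 37 C and 5% CO2, wild-type HepG2 cells received compounds in DMSO. Sixteen hours later CellTiter-Fluor was dispensed and the fluorescent signal quantified after a further hour.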

[13] = target: Thyrotropin-releasing hormone receptor (Homo sapiens) (UniProt P34981); test: qHTS assay to identify small molecule antagonists of the thyrotropin-releasing hormone receptor (TRHR) signaling pathway (AID 1346877; active = well fitted inhibition curve with a large enough effect in the repeat runs, not every such curve was filed as active; also: series mostly up to about 51 µM)
Outline: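 Calcium signal in dye-loaded TRHR/HEK293 cells; compounds added 5 min before TRH (1 nM final); fluorescence monitored 3 min at 1 s steps.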

[14] = target: Thyrotropin-releasing hormone receptor (Homo sapiens) (UniProt P34981); test: qHTS assay to identify small molecule agonists of the thyrotropin-releasing hormone receptor (TRHR) signaling pathway (AID 1346891; calls by dose curve; also: series mostly up to about 58 µM)
Outline: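 TRHR-expressing HEK293 cells were plated 18 h at 37 °C/5% CO2, loaded with calcium dye 2 h at 37 °C, then given compound in DMSO; fluorescence was read kinetically for 3 min at 1 s intervals.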

[15] = target: Nuclear receptor subfamily 1 group I member 2 (Homo sapiens) (UniProt O75469); test: Human pregnane X receptor (PXR) small molecule agonists, qHTS assay (AID 1346982); also: nearly all actives have a fitted effect of over 35% in size; also: potency is read from the fitted curve at half-maximal effect
Outline: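 Tox21 qHTS; PXR-Luc HepG2; compounds pinned from DMSO; 24 hr, 37 C; ONE-Glo luciferase detection, 30 min room temperature.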

[16] = target: Acetylcholinesterase (Homo sapiens) (UniProt P22303); test: Acetylcholinesterase (AChE) small molecule antagonists: colormetric cell-based qHTS assay (AID 1347395; calls by dose curve; also: nearly all actives have a fitted effect of over 30% in size; also: potency is read from the fitted curve at half-maximal effect)
Outline: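 SH-SY5Y cells, plated overnight at 37 C, were exposed to compounds for 30 min at 37 C and 5% CO2. Acetylthiocholine plus DTNB was then added, and thiocholine from endogenous AChE was quantified colorimetrically after 90 min at 37 C.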

[17] = target: Acetylcholinesterase (Homo sapiens) (UniProt P22303); test: Acetylcholinesterase (AChE) small molecule antagonists: enzyme-based qHTS assay (AID 1347397; calls by dose curve; also: nearly all actives have a fitted effect of over 55% in size; also: potency is read from the fitted curve at half-maximal effect); conditions: Potency: AChE enzyme activity inhibition
Outline: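 Colorimetric DTNB readout of acetylthiocholine hydrolysis, 10 min at room temperature, after 30 min room-temperature exposure of 50 mU/mL recombinant human enzyme to compound; DMSO vehicle control.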

Measured: Potency

Sequence of Thyrotropin-releasing hormone receptor (Homo sapiens) (P34981 whole entry, looked up): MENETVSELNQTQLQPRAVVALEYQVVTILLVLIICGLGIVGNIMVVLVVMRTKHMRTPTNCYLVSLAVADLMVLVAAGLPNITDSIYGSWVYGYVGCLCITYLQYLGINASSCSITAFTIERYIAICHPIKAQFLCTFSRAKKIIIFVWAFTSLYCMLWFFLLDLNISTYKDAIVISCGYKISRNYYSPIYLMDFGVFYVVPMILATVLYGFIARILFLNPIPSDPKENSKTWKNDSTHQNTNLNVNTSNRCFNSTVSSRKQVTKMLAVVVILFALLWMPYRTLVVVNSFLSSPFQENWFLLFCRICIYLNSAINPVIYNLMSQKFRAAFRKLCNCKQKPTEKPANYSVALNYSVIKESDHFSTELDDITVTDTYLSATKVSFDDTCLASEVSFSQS
Sequence of Nuclear receptor subfamily 1 group I member 2 (Homo sapiens) (O75469 whole entry, looked up): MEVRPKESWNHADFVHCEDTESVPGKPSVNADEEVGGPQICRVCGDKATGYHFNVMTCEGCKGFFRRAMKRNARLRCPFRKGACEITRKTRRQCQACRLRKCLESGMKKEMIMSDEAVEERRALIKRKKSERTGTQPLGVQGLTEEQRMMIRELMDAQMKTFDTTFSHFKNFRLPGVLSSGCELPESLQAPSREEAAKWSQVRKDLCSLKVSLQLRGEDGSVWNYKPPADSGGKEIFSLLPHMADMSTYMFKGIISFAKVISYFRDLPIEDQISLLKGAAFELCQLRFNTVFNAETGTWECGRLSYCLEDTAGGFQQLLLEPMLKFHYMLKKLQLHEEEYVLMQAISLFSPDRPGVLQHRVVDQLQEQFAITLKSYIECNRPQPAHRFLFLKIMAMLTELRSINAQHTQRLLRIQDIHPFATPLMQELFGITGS
Sequence of Progesterone receptor (Homo sapiens) (P06401 whole entry, looked up): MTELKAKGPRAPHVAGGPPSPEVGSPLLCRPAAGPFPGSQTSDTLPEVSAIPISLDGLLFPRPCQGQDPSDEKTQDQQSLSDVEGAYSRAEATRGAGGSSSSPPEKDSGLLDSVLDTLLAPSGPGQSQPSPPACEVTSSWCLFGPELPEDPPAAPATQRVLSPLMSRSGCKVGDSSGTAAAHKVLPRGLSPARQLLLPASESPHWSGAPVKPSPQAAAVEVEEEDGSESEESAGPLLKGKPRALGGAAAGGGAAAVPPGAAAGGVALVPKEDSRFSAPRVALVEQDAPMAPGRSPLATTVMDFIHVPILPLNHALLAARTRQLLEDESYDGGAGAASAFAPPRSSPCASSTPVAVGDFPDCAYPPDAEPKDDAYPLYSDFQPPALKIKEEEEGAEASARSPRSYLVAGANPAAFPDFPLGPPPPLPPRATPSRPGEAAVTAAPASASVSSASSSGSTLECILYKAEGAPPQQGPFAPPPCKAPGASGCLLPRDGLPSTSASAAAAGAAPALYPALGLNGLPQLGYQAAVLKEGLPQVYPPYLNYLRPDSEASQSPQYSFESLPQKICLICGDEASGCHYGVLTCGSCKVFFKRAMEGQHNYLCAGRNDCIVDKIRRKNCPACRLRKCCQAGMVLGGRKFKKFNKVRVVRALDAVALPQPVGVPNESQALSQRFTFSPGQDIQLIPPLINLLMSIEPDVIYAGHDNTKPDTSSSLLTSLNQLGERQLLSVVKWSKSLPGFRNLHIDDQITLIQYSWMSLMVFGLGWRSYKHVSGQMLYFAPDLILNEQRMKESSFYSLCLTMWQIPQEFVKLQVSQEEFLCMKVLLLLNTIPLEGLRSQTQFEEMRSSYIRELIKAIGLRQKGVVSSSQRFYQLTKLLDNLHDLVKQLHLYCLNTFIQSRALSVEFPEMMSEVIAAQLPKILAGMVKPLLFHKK
Sequence of Acetylcholinesterase (Homo sapiens) (P22303 whole entry, looked up): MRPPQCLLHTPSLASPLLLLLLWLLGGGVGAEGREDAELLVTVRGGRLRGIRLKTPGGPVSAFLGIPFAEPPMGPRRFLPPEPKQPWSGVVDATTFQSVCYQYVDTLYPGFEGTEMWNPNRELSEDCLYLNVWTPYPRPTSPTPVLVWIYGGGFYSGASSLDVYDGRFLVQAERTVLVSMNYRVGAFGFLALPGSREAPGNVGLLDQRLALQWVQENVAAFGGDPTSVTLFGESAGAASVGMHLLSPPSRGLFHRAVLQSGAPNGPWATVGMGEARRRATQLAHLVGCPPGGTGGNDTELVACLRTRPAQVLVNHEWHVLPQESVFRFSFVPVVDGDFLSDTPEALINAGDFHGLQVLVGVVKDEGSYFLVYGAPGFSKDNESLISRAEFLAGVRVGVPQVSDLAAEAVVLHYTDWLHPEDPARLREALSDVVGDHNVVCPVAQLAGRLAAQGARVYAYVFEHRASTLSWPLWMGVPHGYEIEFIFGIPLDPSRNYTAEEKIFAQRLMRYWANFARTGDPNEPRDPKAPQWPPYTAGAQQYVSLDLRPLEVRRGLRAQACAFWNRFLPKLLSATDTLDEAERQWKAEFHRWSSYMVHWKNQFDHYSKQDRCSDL

Cl
inactive: [1] | [2] | [3] | [4] | [5] | [6] | [7] | [8] | [9] | [10] | [11] | [12]

Clc1ccccc1-c1nnc(-c2ccccc2Cl)nn1
inactive: [1] | [2] | [3] | [4] | [5] | [6] | [7] | [13] | [14] | [8] | [9] | [11] | [12] | [16] | [17]
54 µM (active) and inactive: [10] | [15]

CCCCC(C#N)(Cn1cncn1)c1ccc(Cl)cc1 (stereo unspecified)
30.5 µM (active) and inactive: [15]
active: [2] 30.5 µM
inactive: [1] | [3] | [4] | [5] | [6] | [7] | [13] | [14] | [8] | [9] | [10] | [11] | [12] | [16] | [17]

CC(C)(O)C#N
inactive: [1] | [2] | [3] | [4] | [5] | [6] | [7] | [13] | [14] | [8] | [9] | [11] | [12] | [15] | [16] | [17]

N#Cc1cccnc1
inactive: [1] | [2] | [3] | [4] | [5] | [6] | [7] | [13] | [14] | [8] | [9] | [11] | [12] | [15] | [16] | [17]

S=c1[nH]c2ccccc2[nH]1
active: [2] 30.7 µM | [3] 24.4 µM | [15] 68.7 µM
50.1 µM (active) and inactive: [8]
13.7 µM (active) and inactive: [10]
inactive: [1] | [4] | [5] | [6] | [7] | [13] | [14] | [9] | [11] | [12] | [16]
35.7 µM (active) and inactive: [17]

CCOP(=S)(OCC)OP(=S)(OCC)OCC
inactive: [1] | [2] | [3] | [4] | [5] | [6] | [7] | [13] | [14] | [8] | [9] | [11] | [12] | [15]
active: [16] 8.18 µM and 5.03 µM | [17] 72.9 µM and 79.6 µM
